# Test results: paper PMC12431657, “Discovery and mechanistic insights of dibenzoylmethane as a broad spectrum inhibitor of coronavirus” (PLOS Pathogens, 2025)
# Where a name gives a salt, the structure may show the parent alone. Read-outs that look alike come from different tables or passages of the source. In all, about 3,300 compounds went through this assay and about 95 (3%) showed an effect of 50% or more. The sample holds strong results, similar compounds and a random draw of the others, so the mix is not that of the screen.
# Test system: HCoV-229E
# Parameters: species or system Huh-7; HTS, protection from HCoV-229E induced cell death, luminescent cell viability (CellCounting-Lite 2.0), inhibition rate
# Conditions: 24 h post infection, 1 h compound pre-incubation, 10 µM, inhibitor
SMILES,"229E Inhibition rate (229E Inhibition rate, 24 h)",229E Inhibition rate
O=C(O)[C@H](O)[C@@H](O)C(=O)O [L-Tartaric acid],17.2%,–
CCOC(=O)CC(C)O (centres unmarked) [Ethyl 3-hydroxybutyrate],–,11.8%
CN1c2ccccc2C(=O)N2CCc3c([nH]c4ccccc34)C21 (racemic) [(±)-Evodiamine],–,18.7%
CCCCC/C=C/C=C/C(=O)NCC(C)C [Pellitorine],–,14.2%
O=C(O)c1ccccc1 [Benzoic acid],–,11.6%
O=C(O)c1ccncc1 [Isonicotinic acid],–,55%
O=C(O)c1ccc(C(=O)O)cc1 [Terephthalic acid],–,10.1%
"O=C(O)c1c(O)cccc1O [2,6-Dihydroxybenzoic acid]",–,10.3%
C=C(CO)C(=O)O[C@H]1CC(=C)[C@@H]2C[C@H](O)C(=C)[C@@H]2[C@H]2OC(=O)C(=C)[C@@H]21 [Cynaropicrin],–,8.5%
Cc1ccccc1C(=O)O [o-Toluic acid],–,0%
O=C(O)CNC(=O)c1ccccc1 [Hippuric acid],–,8.9%
Cc1ccccc1C(=O)NCC(=O)O [2-(2-Methylbenzamido)acetic acid],–,54.8%
CCOC(=O)/C=C/c1ccc(O)cc1 [p-Coumaric Acid Ethyl Ester],–,23%
O=C1Cc2ccccc2N1 [Oxindole],–,15.9%
O=C1C=CC[C@@H]2[C@H]3CCCN4CCC[C@@H](CN12)[C@@H]34 [Sophocarpine (monohydrate)],23.9%,–
COc1ccc(C2COc3cc(O)ccc3C2)c(O)c1OC (centres unmarked) [Isomucronulatol],–,9.8%
COc1ccc(C(=O)O)cc1 [p-Anisic acid],–,5.8%
Oc1cc(O)c2c(c1)O[C@@H](c1cc(O)c(O)c(O)c1)[C@H](O)C2 [(-)-Gallocatechin],–,16.1%
Oc1cc(O)c2c(c1)O[C@H](c1cc(O)c(O)c(O)c1)[C@H](O)C2 [(-)-Epigallocatechin],–,10.4%
Oc1cc(O)c2c(c1)O[C@H](c1cc(O)c(O)c(O)c1)[C@@H](O)C2 [(+)-Gallocatechin],–,54.1%
O=C(O)CC(O)(CC(=O)O)C(=O)O [Sodium citrate (dihydrate)],0%,–
CC(C)C1=Cc2ccc3c(c2C(=O)C1=O)CCCC3(C)C [Miltirone],–,4.2%
O=C(O)Cc1cccc(O)c1 [3-Hydroxyphenylacetic acid],–,11%

SMILES,"229E Inhibition rate (229E Inhibition rate, 24 h)",229E Inhibition rate
C=C1C[C@]2(O)O[C@@]3(CC2=C(C)C)[C@@H](C)CC[C@@H]13 [Isocurcumenol],–,10.7%
CC1=C[C@]2(O)O[C@@]3(CC2=C(C)C)[C@@H](C)CC[C@@H]13 [Curcumenol],–,64.3%
C=C1C[C@@]2(O)O[C@@]3(C[C@H]2C(C)C)[C@@H](C)CC[C@@H]13 [Curcumol],–,11.7%
"O=C1CCCCC1=O [1,2-Cyclohexanedione]",–,20.8%
C=C(C)C1CC=C(C)C(O)C1 (mixture of isomers) [Carveol],–,14.5%
C[C@H]1CC[C@@H]2N(C1)C[C@H]1[C@@H]3C[C@H]4[C@@H](CC(=O)[C@H]5C[C@@H](O[C@@H]6O[C@H](CO)[C@@H](O)[C@H](O)[C@H]6O)CC[C@@]54C)[C@@H]3CC[C@@H]1[C@]2(C)O [Edpetiline],–,11.7%
O[C@@H]1[C@@H](O)[C@H](OC/C=C/c2ccccc2)O[C@H](CO[C@@H]2OC[C@H](O)[C@H](O)[C@H]2O)[C@H]1O [Rosavin],–,56.6%
COC(=O)c1ccccc1O[C@@H]1O[C@H](CO[C@@H]2OC[C@@H](O)[C@H](O)[C@H]2O)[C@@H](O)[C@H](O)[C@H]1O [Gaultherin],–,45.9%
COc1ccc(C(C)=O)c(O[C@@H]2O[C@H](CO[C@@H]3OC[C@H](O)[C@H](O)[C@H]3O)[C@@H](O)[C@H](O)[C@H]2O)c1 [Apiopaeonoside],–,0%
O=C1NCN(c2ccccc2)C12CCN(CCCOc1ccc(F)cc1)CC2 [Spiramide],–,51.4%
Cc1cc(O)c2c(c1)C(=O)c1cccc(O)c1C2=O [Chrysophanol],–,29.5%
O=C1c2cccc(O)c2C(=O)c2c(O)cccc21 [Danthron],–,0%
O=C(O)c1cc(O)c2c(c1)C(=O)c1cccc(O)c1C2=O [Rhein],–,55.2%
C=C1C=CC(C(C)C)CC1 (stereo not drawn) [β-Phellandrene],–,51.8%
CC(C)=CC[C@]12Oc3cc(O)c([C@H]4C=C(C)C[C@H](c5ccc(O)cc5O)[C@H]4C(=O)c4ccc(O)cc4O)c(O)c3C(=O)[C@@]1(O)Oc1cc(O)ccc12 [Sanggenon C],–,43.3%
COC(=O)[C@@H]1[C@H]2C[C@H]3c4[nH]c5ccccc5c4CCN3C[C@@H]2CC[C@@H]1O [Yohimbine (Hydrochloride)],36%,–
COC(=O)[C@H]1[C@H]2C[C@H]3c4[nH]c5ccccc5c4CCN3C[C@H]2CC[C@@H]1O [Rauwolscine (hydrochloride)],–,43.9%
COC(=O)[C@@H]1[C@H]2C[C@H]3c4[nH]c5ccccc5c4CCN3C[C@@H]2CC[C@@H]1O [Yohimbine],50.5%,–
COC(=O)C1=CO[C@@H](C)[C@H]2CN3CCc4c([nH]c5ccccc45)[C@@H]3C[C@H]12 [Ajmalicine],–,55.3%
COC(=O)C1=CO[C@@H](C)[C@H]2CN3CC[C@]4(C(=O)Nc5ccccc54)[C@@H]3C[C@H]12 [Mitraphylline],–,5.5%
COC(=O)C1=CO[C@@H](C)[C@@H]2CN3CC[C@@]4(C(=O)Nc5ccccc54)[C@@H]3C[C@H]12 [Isopteropodine],–,13.3%
Cn1cnc2c(ncn2[C@@H]2O[C@H](CO)[C@@H](O)[C@H]2O)c1=N [1-Methyladenosine],–,12.1%
N[C@@H](Cc1c[nH]c2ccc(O)cc12)C(=O)O [5-Hydroxytryptophan],13.7%,–

SMILES,"229E Inhibition rate (229E Inhibition rate, 24 h)",229E Inhibition rate
C[N+]1(C)CCC[C@H]1C(=O)[O-] [Stachydrine hydrochloride],11.8%,–
C[C@@H]1CC[C@@]2(OC1)O[C@H]1C[C@H]3[C@@H]4CC[C@H]5C[C@@H](O)CC[C@]5(C)[C@H]4CC[C@]3(C)[C@H]1[C@@H]2C [Tigogenin],–,11%
C[C@H]1CC[C@]2(NC1)O[C@H]1C[C@H]3[C@@H]4CC[C@H]5C[C@@H](O)CC[C@]5(C)[C@H]4CC[C@]3(C)[C@H]1[C@@H]2C [Tomatidine (hydrochloride)],28.3%,–
C[C@H]1CC[C@]2(NC1)O[C@H]1C[C@H]3[C@@H]4CC[C@H]5C[C@@H](O)CC[C@]5(C)[C@H]4CC[C@]3(C)[C@H]1[C@@H]2C [Tomatidine],55.9%,–
COc1cc(-c2oc3cc(O)cc(O)c3c(=O)c2O)ccc1O [Isorhamnetin],–,7.4%
COc1cc2c(cc1O)CC[N+](C)(C)[C@@H]2Cc1ccc(O)cc1 [Lotusine (hydroxide)],–,0%
COc1cc(/C=C/C(=O)OC[C@H]2O[C@H](O[C@]3(CO)O[C@H](CO)[C@@H](O)[C@@H]3OC(=O)/C=C/c3cc(OC)c(OC)c(OC)c3)[C@H](O)[C@@H](O)[C@@H]2O)cc(OC)c1O [Tenuifoliside C],–,19.9%
Cc1ccc(C(=O)O)cc1 [p-Toluic acid],–,6.6%
CC(C)=CC(=O)C[C@H](C)c1ccc(C)cc1 [ar-Turmerone],–,53%
CC(=O)c1ccc(C)cc1 [4'-Methylacetophenone],–,8.7%
"CC1=COC(=O)[C@H]2[C@@H]1CC[C@@H]2C [4aα,7α,7aα-Nepetalactone]",–,8.3%
CC(=O)CCc1ccc(O[C@@H]2O[C@H](CO)[C@@H](O)[C@H](O)[C@H]2O)cc1 [Raspberry ketone glucoside],–,19.3%
C=C[C@H]1CN2CC[C@]3(C(=O)Nc4ccccc43)[C@@H]2C[C@@H]1/C(=C\OC)C(=O)OC [Corynoxeine],–,15.2%
CCOC(=O)C1=C[C@]2(CC)CCCN3CCc4c(n1c1ccccc41)[C@@H]32 [Vinpocetine],–,50%
CC[C@]12CCCN3CCc4c(n(c5ccccc45)[C@@](O)(C(=O)OC)C1)[C@@H]32 [Vincamine],–,16.6%
CC[C@]12CCCN3CCc4c(n(c5ccccc45)C(=O)C1)[C@@H]32 [Vinburnine],–,22.5%
C/C=C(/C)C(=O)O[C@H]1c2cc3c(c4c2[C@@]2(CO4)C(=O)C(OC)=C(OC)C=C2C[C@@H](C)[C@H]1C)OCO3 [Heteroclitin D],–,47.7%
COc1cc2oc(=O)ccc2cc1CC=C(C)C [Suberosin],–,15.6%
COC(=O)CC[C@@H](C)[C@H]1CC[C@H]2[C@@H]3[C@H](O)C[C@@H]4C[C@H](O)CC[C@]4(C)[C@H]3C[C@H](O)[C@]12C [Methyl cholate],–,54.9%
COc1c(/C=C/C(=O)c2ccc(O)cc2)ccc(O)c1CC=C(C)C [Licochalcone C],–,5%
